Source: PubChem BioAssay AID488890 (Southern Research Specialized Biocontainment Screening …, 2010)
The campaign covered roughly 320,000 compounds. About 1,300 (0.41%) were called active. Inconclusive results (about 3%) are left out. No rule for the calls is given here. These entries were drawn from the full list. Results with a measured potency or affinity are listed apart.

Assay: growth inhibition of non-replicating M. tuberculosis (AID 488890);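 also: plate controls were DMSO cells for no effect and high antibiotic wells for full effect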
Settings: Mycobacterium tuberculosis non-replicating, at 25 µM, stronger effect = higher value

| Compound | inhibition |
| --- | --- |
| O=C(N/N=C/c1ccc2cccnc2c1)c1ccco1 | 14.9% |
| COc1ccc(CCNS(=O)(=O)c2c(N)n(C)c(=O)n(C)c2=O)cc1OC | 3.12% |
| CCOc1ccc(C(=O)Nc2cc(S(=O)(=O)Nc3ccccc3Cl)ccc2N2CCOCC2)cc1 | 4.51% |
| CS(=O)(=O)N(CC(=O)NCC1CCCO1)c1cc(Cl)cc(Cl)c1 (configuration not stated) | -12.1% |
| Clc1ccc(OCCn2ccnc2)c2ccccc12 | 17.9% |
| Cc1ccc(OCCCn2ccnc2)c(Br)c1 | 27.2% |
| Clc1ccccc1OCCCn1ccnc1 | -0.75% |
| Clc1cc(Br)ccc1OCCn1ccnc1 | 40% |
| O=C(CCNC(=O)C1CCN(S(=O)(=O)c2ccccc2)CC1)NCCc1ccc(Cl)cc1 | 1.82% |
| CN1CCN(C(=O)C2CCCN(S(=O)(=O)c3ccc(Br)cc3)C2)CC1 (configuration not stated) | 8.61% |
| COc1ccc(CCn2c(N3CCN(Cc4ccccc4)CC3)nc3c2c(=O)[nH]c(=O)n3C)cc1 | 15.1% |
| CC1(c2nnc(-c3ccccc3)o2)CC(c2ccccc2)=NO1 (configuration not stated) | 79.5% |
| CC1(c2nnc(-c3ccc(Cl)cc3)o2)CC(c2cccc(Cl)c2)=NO1 (configuration not stated) | 79.6% |
| CC1(c2nnc(-c3ccc(Cl)cc3)o2)CC(c2ccc(Cl)cc2)=NO1 (configuration not stated) | 36.6% |
| CC1(c2nnc(-c3cccc(Cl)c3)o2)CC(c2ccc(F)cc2)=NO1 (configuration not stated) | 70.9% |
| Cc1ccc(OCCn2ccnc2)c(C)c1 | 6.35% |
| CCOc1cc(/C=C2\CCn3c2nc2cc(Cl)ccc2c3=O)ccc1O | 9% |
| CN(c1ccccc1)S(=O)(=O)c1cc(Cl)ccc1Cl | 28.7% |
| CCOc1cc(NC(=O)c2ccccc2OC)c(OCC)cc1NC(=O)c1ccccc1 | 8.11% |
| C/C(=N\NC(=O)c1ccc2c(c1)OCO2)c1ccc2c(c1)OCO2 | 41.2% |
| C/C(=N\NC(=O)c1ccccc1)c1ccc2c(c1)OCO2 | 35.4% |
| O=C(CCSc1ccccc1)NCc1cccnc1 | -1.43% |
| Cc1ccc(N2C(=O)NC(=O)/C(=C\C=C\c3ccco3)C2=O)cc1C | 13% |

| Compound | inhibition |
| --- | --- |
| O=C1NC(=O)N(Cc2ccc(F)cc2)C(=O)/C1=C\C=C\c1ccco1 | 75.2% |
| Cc1cc(C)cc(N2C(=O)NC(=O)/C(=C\C=C\c3ccco3)C2=O)c1 | 2.52% |
| O=C1NC(=O)N(c2ccccc2)C(=O)/C1=C/C=C/c1ccco1 | -12.6% |
| Cc1ccc(N2C(=O)NC(=O)/C(=C\C=C\c3ccco3)C2=O)cc1 | 18.7% |
| CN1C(=O)/C(=C/C=C/c2ccco2)C(=O)NC1=S | -21.1% |
| COc1ccc(NC(=O)CCNS(=O)(=O)c2ccccc2F)cc1S(N)(=O)=O | -0.54% |
| Cc1ccccc1C1c2[nH]c3ccccc3c2CCN1C(=O)c1ccc(=O)n(C)n1 (configuration not stated) | 10.8% |
| CCOC(=O)c1c(C)c(C)n(Cc2ccc(OC)c(OC)c2)c1C | 16.5% |
| Cc1cc(C(=O)COc2ccccc2C(N)=O)c(C)n1CC1CCCO1 (configuration not stated) | -26.6% |
| Cc1cc(C(=O)COc2ccccc2C(N)=O)c(C)n1C | 4.7% |
| CCN(CC(=O)NC(=O)NCc1ccco1)Cc1nc2ccccc2c(=O)[nH]1 | 12.9% |
| COCCNC(=O)Cc1c(C)c2c(cc(C)c3c(C(C)(C)C)coc32)oc1=O | 26.6% |
| O=C(CCc1nnc2n(Cc3ccc(F)cc3)c(=O)c3ccccc3n12)N1CCN(c2ccccn2)CC1 | -3.25% |
| O=C(Nc1ccc(Cl)cc1)OCCn1nnnc1C(c1ccccc1)N1CCOCC1 (configuration not stated) | 4.68% |
| O=C(Nc1cc(S(=O)(=O)N2CCOCC2)ccc1N1CCOCC1)c1ccc([N+](=O)[O-])s1 | 50.4% |
| NS(=O)(=O)c1ccc(NC(=O)c2ccc(S(=O)(=O)N3CCOCC3)o2)cc1 | 1.05% |
| Cc1ccc(C(=O)Nc2cccc(S(=O)(=O)N3CCCC3)c2)o1 | -4.97% |
| O=C(Nc1ccc(S(=O)(=O)N2CCOCC2)cc1)c1ccc(Cl)s1 | 5.17% |
| CCN1CCN(c2ccc(S(=O)(=O)N3CCCCC3)cc2NC(=O)c2ccccc2)CC1 | -11.8% |
| COc1ccc(S(=O)(=O)N2CCCCC2)cc1NC(=O)c1ccc([N+](=O)[O-])o1 | 1.5% |
| O=C(Nc1ccc(S(=O)(=O)N2CCOCC2)cc1)c1ccc(Br)o1 | -0.17% |
| Cc1ccc(NC(=O)c2ccc([N+](=O)[O-])s2)cc1S(=O)(=O)N1CCOCC1 | 43.2% |
| CCOc1ccc2oc(C(=O)OCC(=O)NC3CCCC3)c(C)c2c1 | 9.82% |

| Compound | inhibition |
| --- | --- |
| O=C(c1ccc2c(c1)CCN2S(=O)(=O)c1ccccc1)N1CCN(c2ccc(F)cc2)CC1 | 18.7% |
| NC(=O)c1sc2nc(N3CCOCC3)c3c(c2c1N)CCCC3 | 3.31% |
| CCN(CC)CCOC(=O)C(Cc1ccco1)Cc1cccc2ccccc12 (configuration not stated) | 12.1% |
| COc1ccc2c(c1OC)C(=O)OC2Nc1nc(-c2cc3ccccc3oc2=O)cs1 (configuration not stated) | 2.83% |
| COc1cc(S(=O)(=O)N2CCOCC2)cc(C(=O)OCC(=O)NC2CCCCC2)c1OC | -1.4% |
| O=C(/C=C/c1cc([N+](=O)[O-])ccc1OC(F)F)Nc1cccc(OC(F)F)c1 | 0.25% |
| COCCn1c(=NC(=O)CSCC(=O)N2CCOCC2)sc2ccccc21 | -8.23% |
| Cn1cccc1C(=O)OCC(=O)Nc1cccc(S(=O)(=O)N2CCOCC2)c1 | -0.69% |
| COC(=O)C1=C(c2ccc(OC)c(OC)c2)C[C@@H]2CC[C@H]1N2C(=O)NCc1cc(C)oc1C(F)(F)F | -13.9% |
| Oc1cccc(Nc2nc(-c3ccccc3Cl)nc3ccccc23)c1 | 1.57% |
| Cc1ccc(C)c(NC(=O)c2cc3ccccc3o2)c1 | 75.5% |
| O=C(O)c1ccc(NC(=O)c2cc3ccccc3o2)cc1 | 19.5% |
| O=C(Nc1ccc(NC(=O)c2cc3ccccc3o2)cc1)c1ccco1 | 2.59% |
| O=C(Nc1ccccc1)c1ccc(OC(=O)c2cc3ccccc3o2)cc1 | 45.2% |
| CC(C)C(=O)Nc1cccc(NC(=O)c2cc3ccccc3o2)c1 | 2.48% |
| O=C(COC(=O)c1cc2ccccc2o1)c1ccccc1 | 51.9% |
| Cc1ccnc(NC(=O)c2oc3ccccc3c2C)c1 | 20.3% |
| CC(=O)Nc1cccc(NC(=O)c2cc3ccccc3o2)c1 | 32.4% |
| O=C(CSCc1cnn(-c2ccccc2)c1-n1cccc1)N1CCN(Cc2ccccc2)CC1 | 2.12% |
| C=CC[C@@H](CC(=O)N[C@H](CO)Cc1ccccc1)C(=O)N[C@@H](COC(=O)[C@@H](CC=C)CC(=O)OC(C)(C)C)Cc1c[nH]c2ccccc12 | 61% |
| CCN(Cc1ccccc1)C(=O)CSc1nc(C)cc(=O)[nH]1 | 10.7% |
